# Test results taken from PubChem BioAssay (NCATS).
# Results filed as inconclusive are left out. A call without a number means that no potency is given here. Activity calls are given as the source filed them. The call rests on the fitted dose curve; in most records, active means well fitted activation curve with a large enough effect; inconclusive means small, poorly fitted or top-dose-only effect; inactive means flat fitted curve, though single readings scatter.
# Target: Cellular tumor antigen p53 (Homo sapiens) (UniProt P04637)
# Sequence (P04637 whole entry, looked up): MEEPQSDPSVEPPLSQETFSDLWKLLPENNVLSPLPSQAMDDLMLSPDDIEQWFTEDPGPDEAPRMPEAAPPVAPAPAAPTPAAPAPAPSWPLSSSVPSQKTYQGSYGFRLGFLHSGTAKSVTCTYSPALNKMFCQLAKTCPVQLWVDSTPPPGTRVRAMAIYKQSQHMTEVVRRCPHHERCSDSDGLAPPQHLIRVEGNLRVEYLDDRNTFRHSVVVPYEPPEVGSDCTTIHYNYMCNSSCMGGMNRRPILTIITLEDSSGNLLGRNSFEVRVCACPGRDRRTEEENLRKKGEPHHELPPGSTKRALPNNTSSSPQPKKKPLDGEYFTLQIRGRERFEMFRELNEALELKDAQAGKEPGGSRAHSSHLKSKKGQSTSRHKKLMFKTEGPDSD
# Assay: Primary qHTS for small molecule compounds that upregulate eGFP-tagged delta133p53alpha (in C-terminal) cells. (AID 2060324)
# Conditions: NCI-H358 delta133p53alpha-eGFP (C-terminal tag), GFP fluorescence imaging, 24 h; series mostly up to 57.5 µM
# Summary of the method: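 Doxycycline (100 ng/ml, 24 h) first induced the eGFP fusion in NCI-H358 C-terminal-tag cells. Washed-out cells then received titrated compounds for 24 h at 37 °C before paraformaldehyde fixation, Hoechst staining and cytometric GFP quantification.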
# Potency means the concentration at half of the fitted maximal effect.
row,SMILES,Potency
1,O=c1cc(N2CCOCC2)oc2c(-c3ccccc3)cccc12,inactive
2,Cc1nc(N=Nc2cc(S(=O)(=O)O)c3cc([N+](=O)[O-])cc(S(=O)(=O)O)c3c2)c(COP(=O)(O)O)c(C=O)c1O,inactive
3,NC(=O)C1=CN(C2OC(COP(=O)(O)OP(=O)(O)OC[C@H]3O[C@@H](n4cnc5c(N)ncnc54)[C@H](OP(=O)(O)O)[C@@H]3O)C(O)C2O)C=CC1 (some centres undefined),inactive
4,CC1=C(/C=C/C(C)=C/C=C/C(C)=C/C(=O)O)C(C)(C)CCC1,inactive
5,COc1ccccc1N1CCN(CC(O)COc2cccc3ccccc23)CC1 (centres undefined),inactive
6,COc1ccccc1N1CCN(CCN2C(=O)CC3(CCCC3)CC2=O)CC1,inactive
7,N#C/C(=C\c1ccc(O)c(O)c1)C(=O)NCCCNC(=O)/C(C#N)=C/c1ccc(O)c(O)c1,inactive
8,Cc1[nH]c(=O)c(C#N)cc1-c1ccc2nccn2c1,30.1 µM (active)
9,Cc1oncc1C(=O)Nc1ccc(C(F)(F)F)cc1,inactive
10,c1ccc(C(NCc2cccnc2)(c2ccccc2)c2ccccc2)cc1,inactive
11,CN1CCN(C2=Nc3ccccc3Oc3ccc(Cl)cc32)CC1,inactive
12,O=C1c2c(O)cc(O)cc2OC(c2ccc(O)c(O)c2)C1O (centres undefined),inactive
13,CO/N=C(\C(=O)N[C@@H]1C(=O)N2C(C(=O)O)=C(CSc3nc(=O)c(O)nn3C)CSC12)c1csc(N)n1 (some centres undefined),inactive
14,O=C(Nc1cccc(C(=O)Nc2ccc(S(=O)(=O)O)c3cc(S(=O)(=O)O)cc(S(=O)(=O)O)c23)c1)Nc1cccc(C(=O)Nc2ccc(S(=O)(=O)O)c3cc(S(=O)(=O)O)cc(S(=O)(=O)O)c23)c1,inactive
